ROMK primary = human ROMK K+ channel modulation, primary screen. Tet-inducible ROMK, thallium flux fluorescence; actives lie on both sides. B-score at 10 µM. 2% of 130,000 active. AID 1918;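 active means signal ratio slope over the read window, or its plate-corrected B-score, at least 3 SD from the plate mean, either direction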;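 further: B-score of the F/F0 ratio slope over 7 to 12 s after thallium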
Target sequence (P48048 whole entry, looked up): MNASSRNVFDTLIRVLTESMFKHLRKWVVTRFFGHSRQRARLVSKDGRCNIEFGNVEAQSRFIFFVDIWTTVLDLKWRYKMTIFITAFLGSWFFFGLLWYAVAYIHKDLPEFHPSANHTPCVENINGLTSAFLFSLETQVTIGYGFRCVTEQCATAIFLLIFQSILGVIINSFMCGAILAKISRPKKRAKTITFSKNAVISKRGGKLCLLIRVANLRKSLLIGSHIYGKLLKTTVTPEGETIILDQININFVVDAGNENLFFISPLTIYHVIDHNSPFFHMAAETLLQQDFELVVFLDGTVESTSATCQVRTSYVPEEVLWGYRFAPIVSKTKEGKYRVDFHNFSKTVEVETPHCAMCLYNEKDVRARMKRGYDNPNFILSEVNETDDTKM
SDO1 yeast rescue = compounds rescuing growth of sdo1-depleted yeast, bone marrow failure model; S. cerevisiae sdo1-depleted JHY4D growth rescue, OD600 30 h; hits give high values; pdr5 snq2 efflux-pump mutant strain; 0.21% of 140,000 active; z-score at 10 µM;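 active means z-score above 3 at both the 24 hr and the 30 hr optical density reads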;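 further: z-score against mean and SD of all compound wells on the same plate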
INS promoter inh = TRM-6 insulin promoter activity inhibition. inhibition, % at 2 µM. 0.9% of 130,000 active. TRM-6 cells (human fetal islet line), insulin promoter-eGFP reporter, imaging; reporter expression induced with tamoxifen;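 active means inhibition above the mean plus 3 SD, with well images judged a real hit on visual review, cut at about 60% in these data, passing the limit was not always enough; inconclusive means inhibition over the cutoff but images rejected on review; inactive means inhibition not above the cutoff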
Measles CPE = protection of cells from measles virus; Measles virus-infected cells, CPE protection, absorbance; protection (pct of control), % at 4 µM; 1.5% of 140,000 active; in the data active means protection mostly above about 24%, no sharp cut-off; inactive means mostly below about 26%
ROMK retest = confirmation of human ROMK potassium channel modulators; shares compounds with ROMK primary; ROMK thallium flux, fluorescence ratio; hits give low values; normalized thallium flux (F/F0 slope) at 10 µM; 54% of 3,000 active; AID 1917;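 active means Flux at 10 µM at least 3 SD below or above vehicle control mean in one or both replicates; inconclusive means no clear call, values can overlap the other calls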
The depositor's hits bear a star; ? = inconclusive; . = no result given. Only some compounds are listed: those with a hit (about 3% of all), similar ones and a draw of the others.

SMILES | ROMK primary | SDO1 yeast rescue | INS promoter inh | Measles CPE | ROMK retest
CCCCOC(=O)C(C)Sc1n[nH]c(=O)[nH]c1=O (configuration not stated) | -1 | . | . | . | .
Cc1ccc(Oc2ccc(OCC(=O)NC(CC(C)C)C(=O)O)cc2)cc1 (configuration not stated) | 1.1 | . | . | . | .
O=C1CCCc2c1[nH]c1ccccc21 | 0.5 | 0.68 | -43 | 18 | .
Cc1cc(N2CCN(c3ccc([N+](=O)[O-])c4cccnc34)CC2)c2ccccc2n1 | -2.6* | -0.88 | -138 | 9 | 0.062*
Cc1ccc(-n2c(Cl)c(Cl)nc(Cl)c2=O)cc1 | -4.7* | -1.8 | -233 | 1 | 0.047*
O=[N+]([O-])c1cccc(Cl)c1NCCNS(=O)(=O)c1ccc(Cl)cc1 | . | -1.6 | . | 10 | .
CCc1ccc(/C=C2\Oc3c(ccc(O)c3CN3CCN(CCO)CC3)C2=O)cc1 | . | . | . | . | 0.049*
Cc1ccc(C(=O)NC(=S)N2CCN(c3ccccc3F)CC2)cc1 | 3.4* | -1.2 | -15 | 2 | 0.1*
CCCCOc1ccccc1C1C(C(=O)OC)=C(C)N(C)C(C)=C1C(=O)OC | . | -0.78 | 12 | 6 | .
COc1ccccc1-c1ccc(/C=C2\C=CC(=O)O2)o1 | . | . | . | . | 0.044*
Cc1ccc(S(=O)(=O)NC2=NCN(C3CCCCC3)CN2)cc1 | . | 1.8 | -125 | 5 | ?
COc1ccccc1-n1c(SCC(=O)N2CCc3ccccc32)nc2c(c1=O)SCC2 | . | -1.2 | . | 7 | 0.058*
Cc1c(C)n(CC(O)CNc2ccccc2)c2ccccc12 (configuration not stated) | 0.045 | . | -90 | . | .
Cc1ccc(C(=O)n2nc(-c3cccnc3)nc2N)cc1 | -0.21 | 0.3 | 14 | 4 | .
CCN(CC)c1ccc(/C=C2/C(=O)c3ccc(C(=O)O)cc3C2=O)cc1 | . | -0.03 | 21 | 11 | .
OC(CNCC1(N2CCCCC2)CCCCC1)COc1ccc(Cl)cc1Cl (configuration not stated) | -3.9* | . | . | . | 0.053*
CSc1cccc(NC(=S)N2CCCN(Cc3ccc(F)cc3)C2)c1 | -1.1 | . | -62 | . | .
O=C(CSc1ncn[nH]1)NC12CC3CC(CC(C3)C1)C2 | 3* | 0.37 | 18 | 3 | 0.075
CC1(C)CC(=O)C=C(NCC2CCCO2)C1 (configuration not stated) | . | -0.66 | . | 12 | .
COc1ccc(C(O)Cn2cc([N+](=O)[O-])nc2C)cc1 (configuration not stated) | -0.72 | . | . | . | .
Cc1ccc(-c2csc(/C(C#N)=C(\O)CCl)n2)cc1 | -3.3* | . | -7 | . | ?
CC(CNC(=O)C1CCCCC1C(=O)O)c1ccccc1 (configuration not stated) | . | 0.35 | 29 | 8 | .
COc1ccc(CNC(=O)c2csc(Cc3ccccc3)n2)cc1 | . | -0.98 | 20 | 14 | 0.074
CC(C)c1nc2sc3c(=O)n(N)cnc3c2c2c1COC(C)(C)C2 | . | -1.1 | -43 | 29 | .
CCCCCCc1ccc(-c2ncc(N)cn2)cc1 | -4.3* | -2.9 | -19 | 8 | 0.081
SMILES | ROMK primary | SDO1 yeast rescue | INS promoter inh | Measles CPE | ROMK retest
CCn1c(=O)c([N+](=O)[O-])c(Cl)c2ccccc21 | -4.9* | . | 36 | . | 0.046*
COc1ccc(NC(=O)c2n[nH]c(=O)c3ccccc23)cc1S(=O)(=O)N1CCCCC1 | . | 0.57 | . | 21 | .
COc1ccc([N+](=O)[O-])cc1NC(=O)c1ccccc1N(C)S(C)(=O)=O | 0.73 | . | . | . | .
O=C(O)c1ccc(N2CCOCC2)c(N2C(=O)C3C4C=CC(C4)C3C2=O)c1 (configuration not stated) | -0.025 | . | 40 | . | 0.075
CN(C)C(CNC(=O)c1cccc(OC(F)F)c1)c1ccco1 (configuration not stated) | 1.1* | -0.53 | -24 | 5 | 0.088
CC1CCCC(C)N1C(=O)Cn1c(SCC(=O)NCc2ccc3c(c2)OCO3)nc2ccccc21 (configuration not stated) | -3.9* | -0.71 | . | 6 | 0.061*
Cc1ccc(-n2cc(CNC(C)c3cnn(C)c3)c(-c3ccc(F)cc3)n2)cc1 (configuration not stated) | -2.7* | . | -35 | . | 0.051*
Cc1ccc(S(=O)(=O)Nc2ccccc2C(=O)NCc2cccnc2)cc1 | 2.8* | . | . | . | 0.083
Cn1c(=O)nc2n(Cc3ccccc3)c3cccc(Cl)c3cc-2c1=O | . | 0.05 | . | 3 | .
CCn1ncc(C2=NOC(C(=O)NCc3ccccc3)C2)c1C (configuration not stated) | 3.1* | 1.1 | -45 | 8 | 0.079
CCN(CC)c1ccc(C=Nc2ccc(N(C)C)cc2)c(O)c1 | -2.7* | -0.44 | -13 | 11 | ?
COc1ccc(Cl)cc1NC(=S)NNC(=O)c1cccs1 | 0.12 | . | . | . | .
COc1ccc(/C=N\NC(=O)c2c(C)nc3ccc(Br)cn23)cc1 | 2.3* | 0.84 | -346 | 8 | 0.098*
Cc1cc(C)nc(/N=C(\N)Nc2cccc(OCc3ccccc3)c2)n1 | . | . | . | . | 0.055*
Cc1ccc(S(=O)(=O)N2CCC(C(=O)NNC(=O)C3CC3)CC2)cc1Cl | -0.67 | . | . | . | .
Cc1cccc(C)c1NC(=O)COc1cccc(/C=N/NC(=O)C(=O)NCc2ccccc2)c1 | . | 1.1 | -25 | 18 | .
Cc1ccnc(NC(=O)CCC(=O)N(CC(=O)NC2CCCCC2)Cc2cccs2)c1 | -0.28 | . | -100 | . | 0.077
c1ccc(CC2CCN(c3nnnn3-c3ccccc3)CC2)cc1 | -0.38 | -0.54 | 24 | 4 | .
CCOc1ccccc1CNc1nc2nc3c(c(=O)n2[nH]1)CCC3 | . | 0.46 | 1 | 10 | 0.079
O=C(c1ccccc1[N+](=O)[O-])n1cnc2ccccc21 | 0.13 | . | . | . | .
COCc1c(Br)c(C)nc(OCC(=O)N/N=C/c2cc(C)n(-c3ccc([N+](=O)[O-])cc3)c2C)c1C#N | . | 0.48 | . | 11 | .
COc1ccc(OC)c(NC(=O)c2sc3nc(Cc4ccccc4)cc(C(F)(F)F)c3c2N)c1 | -4.2* | 1.1 | 10 | 4 | 0.033*
O=C(c1ccco1)N1CCN(Cc2ccc(Cl)cc2)CC1 | . | 0.97 | -47 | 3 | .
CN=C1c2c(-c3ccccc3)c3cc(OC)ccc3n2CCN1C | -3.7* | 0.89 | 10 | 30 | 0.067*
O=C(Nc1cc(S(=O)(=O)N2CCCCC2)ccc1O)c1ccccc1NS(=O)(=O)c1ccc(F)cc1 | 3.3* | 0.28 | -43 | 7 | 0.089
SMILES | ROMK primary | SDO1 yeast rescue | INS promoter inh | Measles CPE | ROMK retest
Cc1c(Br)c([N+](=O)[O-])nn1CC(=O)c1ccccc1 | -0.09 | . | -50 | . | .
CCOC(=O)N1CCN(S(=O)(=O)c2ccc3c(c2)SCC(=O)N3)CC1 | -4.3* | 0.05 | . | 6 | 0.061*
CCC(C)NCC(=O)Nc1ccc(-c2nc3cc(NC(=O)CNC(C)CC)ccc3o2)cc1 (configuration not stated) | -2.3* | 0.84 | . | 4 | 0.061*
O=C(CSc1nc2ccccc2c(=O)n1-c1ccccc1Cl)Nc1cccc(S(=O)(=O)N2CCOCC2)c1 | -2 | -0.23 | 8 | 13 | .
Cc1ccc([C@@H]2C3COCC=C3C(C#N)=C(N)C2(C#N)C#N)o1 (some centres not stated) | -4.5* | 1.2 | . | 6 | 0.046*
CCCCNc1c2c(nc3c(-c4ccccc4)c(C)nn13)CCC2 | -1.1 | -0.93 | -4 | 8 | .
CN(C)c1ccc(/C=C/c2cc[n+](C)cc2)cc1 | -7.3* | 0.43 | -174 | 49* | 0.044*

Screening data: PubChem, several laboratories
